Consider six compounds from PubChem BioAssay.

Inconclusive results are not listed. The source made the active and inactive calls.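 How the source made its calls, unless noted: active means inhibition over a set limit, the all-compound mean plus 3 SD, in both replicate runs; inconclusive means over that limit in just one replicate run; inactive means at or under that limit in both runs.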

The nature of assay [1]: reducers of endogenous Her2 protein level, primary screen, SKBR3 breast tumor cells, AlphaScreen, ATP viability (AID 461;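 active means Her2 level under about 52% in both replicate screens, with viability over 70% of control, limit read from the data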;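 on Her2 level: lower value means less Her2 protein in the cells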;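 on viability: percent of carrier control wells set as 100% viability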). As to conditions: 18-24 h, measured here: SKBR3 viability, ATP luminescence, at 10 µM.
In assay [2] the target is Receptor tyrosine-protein kinase erbB-2 (Homo sapiens) (UniProt P04626). The description is as above. As to conditions: 18-24 h, at 10 µM, stronger effect = lower value.
Sequence of Receptor tyrosine-protein kinase erbB-2 (Homo sapiens) (P04626 whole entry, looked up): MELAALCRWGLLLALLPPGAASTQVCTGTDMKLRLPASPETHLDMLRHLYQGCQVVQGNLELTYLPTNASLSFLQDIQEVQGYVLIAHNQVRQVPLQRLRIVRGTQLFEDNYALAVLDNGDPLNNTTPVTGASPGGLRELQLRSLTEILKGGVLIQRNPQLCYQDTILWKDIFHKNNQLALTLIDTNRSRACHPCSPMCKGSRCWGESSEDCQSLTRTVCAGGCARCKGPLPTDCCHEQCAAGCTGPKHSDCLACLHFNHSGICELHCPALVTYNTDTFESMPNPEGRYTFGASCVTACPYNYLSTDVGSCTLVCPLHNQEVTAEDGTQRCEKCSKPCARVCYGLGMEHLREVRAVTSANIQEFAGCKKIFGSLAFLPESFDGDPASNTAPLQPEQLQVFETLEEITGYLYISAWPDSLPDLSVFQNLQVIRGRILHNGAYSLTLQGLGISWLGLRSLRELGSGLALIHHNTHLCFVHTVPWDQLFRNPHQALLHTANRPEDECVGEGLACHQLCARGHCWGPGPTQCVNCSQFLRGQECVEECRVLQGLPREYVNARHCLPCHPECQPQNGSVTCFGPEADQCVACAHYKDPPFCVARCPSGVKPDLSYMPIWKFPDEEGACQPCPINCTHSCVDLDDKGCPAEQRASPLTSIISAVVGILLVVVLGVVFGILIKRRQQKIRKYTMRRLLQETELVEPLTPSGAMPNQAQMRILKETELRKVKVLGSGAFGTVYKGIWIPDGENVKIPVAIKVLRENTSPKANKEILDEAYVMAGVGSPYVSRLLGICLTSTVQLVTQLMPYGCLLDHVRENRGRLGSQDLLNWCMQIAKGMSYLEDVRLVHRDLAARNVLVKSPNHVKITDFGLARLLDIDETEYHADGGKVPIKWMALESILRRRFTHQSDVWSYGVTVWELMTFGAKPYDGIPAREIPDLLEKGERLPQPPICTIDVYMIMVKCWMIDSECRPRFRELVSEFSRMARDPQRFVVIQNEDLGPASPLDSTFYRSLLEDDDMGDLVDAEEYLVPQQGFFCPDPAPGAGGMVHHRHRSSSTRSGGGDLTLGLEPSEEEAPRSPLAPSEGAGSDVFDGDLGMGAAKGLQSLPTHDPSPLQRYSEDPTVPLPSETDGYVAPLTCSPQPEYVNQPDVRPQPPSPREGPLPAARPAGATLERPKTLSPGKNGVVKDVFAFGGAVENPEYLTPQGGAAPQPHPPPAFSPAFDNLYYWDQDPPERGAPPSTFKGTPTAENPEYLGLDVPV
The nature of assay [3]: SK-BR-3 cell growth inhibitors, pilot screen, 24 h, human (AID 572;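 active means viability at or below 10% of carrier control in both of two separate runs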;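 further: compound exposure lasted between 18 and 24 h rather than exactly 24 h; 100% = carrier-treated control wells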). Particulars: SK-BR-3 viability, CellTiter-Glo luminescence, at 10 µM, stronger effect = lower value. In general terms: Cellular ATP, detected with luciferase, serves as a proxy for viable cell number.
Assay [4] is described as follows: HUVEC growth inhibition – cell-based, human, primary screen (AID 575;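 active means viability at or below 30% in both replicate assays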;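 further: 100% = median of untreated cell wells with 0.1% DMSO on each plate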). As to conditions: HUVEC proliferation, CellTiter-Glo luminescence, 72 h; at 10 µM; stronger effect = lower value.
Assay [5] can be described thus: growth inhibitors of H69AR lung tumor, primary screen, human, duplicate replicates (AID 580;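 active means viability at or under a set limit in both replicates, limit being median viability minus 3 SD, cut at about 48% in these data, passing the limit was not always enough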;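 further: 100% = mean luminescence of untreated wells and 0% = no signal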). Particulars: H69AR lung tumor cells viability, ATP luminescence, 72 h; at 10 µM; stronger effect = lower value.
The nature of assay [6]: reversal of MRP1-mediated doxorubicin resistance, pilot screen, H69AR cells, doxorubicin co-treatment (AID 601;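 active means viability loss from added drug above about 55%, and viability with drug at most 40%, in both replicates, limit read from the data, passing the limit was not always enough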). As to conditions: CellTiter-Glo, 72 h, at 10 µM; for differential viability (reversal): stronger effect = higher value.
Assay [7] can be described thus: 384-well plate pilot, post-Golgi transport modulator project, inhibition of yeast transport mutant growth (AID 636; in the data active means inhibition above about 31%). As to conditions: absorbance 615 nm, about 18 h, stronger effect = higher value.
A short description of assay [8]: growth suppression of yeast trafficking mutant, preliminary HTS, modulators of trafficking downstream of Golgi apparatus project, 1536-format plate, OD 615 nm (AID 637; in the data active means inhibition above about 30%). Particulars: yeast transport mutant growth, absorbance 615 nm, 18 h; stronger effect = higher value.
A short description of assay [9]: OD615 S. cerevisiae growth inhibition, permissive medium, pilot counter-assay, permissive growth control for S. cerevisiae lifespan shortening project (AID 705;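 active means growth inhibition above 25% in both replicates, a cutoff set 3 SD above the mean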). As to conditions: OD615, 24 h, at 10 µM, stronger effect = higher value.
The nature of assay [10]: Restrictive medium S. cerevisiae growth inhibition, OD615, pilot screen of yeast lifespan reduction project, restrictive growth control (AID 706;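 active means growth inhibition above a set limit, 3 SD over mean compound inhibition, in both replicates, cut at about 43% in these data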;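 further: modified DeaD lifespan yeast strain shifted to restrictive glucose medium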). As to conditions: OD615, 48 h, at 10 µM, stronger effect = higher value.
Assay [11] is described as follows: viability gain of MRP-1-high H69AR cells under doxorubicin, pilot screen, MRP-1 activator project, CellTiter-Glo, duplicate (AID 807;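 active means viability increase at or above a cutoff of the median across tested compounds plus 3 SD, cut at about 8.5% in these data, passing the limit was not always enough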;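 further: compound pretreatment 18-22 h then 72 h combined with doxorubicin; 0% = doxorubicin alone and 100% = vehicle without doxorubicin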). Particulars: H69AR viability with doxorubicin, CellTiter-Glo luminescence; at 10 µM; stronger effect = higher value.
Assay [12] in a line: growth suppression of beta-catenin knockout HCT116, pilot screen, human colon tumor cells (AID 823;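 active means cell viability at or below a set limit in both duplicate runs, the limit being the all-compound median minus 4 SD, cut at about 23% in these data, passing the limit was not always enough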;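 further: 0% = wells killed by 20 µM Hyamine and 100% = untreated DMSO cell wells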). Particulars: CellTiter-Glo, 60 h, at 10 µM, stronger effect = lower value.
The nature of assay [13]: growth suppression of PTEN-deleted HCT116, pilot screen, cell-based, HCT116 clonal line, CellTiter-Glo (AID 824;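 active means viability at or below 27.92% in each of two runs, the all-compound median minus 4 SD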;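 further: 0% = 20 µM Hyamine control and 100% = vehicle cell control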). As to conditions: 60 h, at 10 µM, stronger effect = lower value.
Assay [14] is described as follows: inhibitors of the yeast RAM network, pilot screen, dse1pr::URA3 reporter, 5-FOA selection (AID 869).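 Further: 0% = DMSO wells with no growth and 100% = 10 µM 1-NA-PP1 with full growth; RAM network block rescues cells from 5-FOA so hits raise OD615 growth.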 As to conditions: S. cerevisiae dse1pr::URA3 5-FOA growth, OD615, 2 d; at 10 µM; stronger effect = higher value; strain carries analog-sensitive mutant Cbk1 kinase.
The nature of assay [15]: RAM signaling pathway blockade in yeast – S. cerevisiae, Pdr1DBD-CYC8 efflux-inhibited sensitized strain, primary screen (AID 1298;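 active means RAM network inhibition above 8.4% in each of two replicates, 3 SD over the compound average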;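 further: 0% = DMSO untreated cells without growth and 100% = 10 µM 1-NA-PP1 full growth; higher means more yeast growth rescued from 5-FOA killing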). As to conditions: S. cerevisiae cbk1-as DSE1-URA3 strain, 5-FOA growth OD615, 2 d; at 50 µM; stronger effect = higher value.
Setting [16] is: H69AR cells + 2 uM doxorubicin, measured here: viability with 2 uM doxorubicin, stronger effect = lower value.
[17] abbreviates: H69AR cells, compound alone cytotoxicity.

In general, viability refers to a read-out of living cells in per cent, often relative to untreated cells. The term inhibition denotes the drop in the measured response relative to a control, in per cent. `CC(=O)Nc1ccc(N=Cc2ccc[nH]2)cc1`: the viability in [1] is 97.5%; in [3], 97.5% (inactive); in assay [4], 95.3% (inactive); in [5], 88.5% (inactive); in [6] (setting [16]), 90%; in [6] (setting [17]) it was 88.5%. For the same compound, the viability in assay [12] was 90.7% (inactive); in assay [13] it was 92.8% (inactive). Further, the Her2 level in assay [2] was 87.5% (inactive). Also, the differential viability (reversal) in assay [6] (H69AR cells + 2 uM doxorubicin) was -1.47% (inactive). Also, the inhibition in assay [7] was 1.28% (inactive); in assay [8], -5.5% (inactive); in assay [14], 0.435% (inactive). The growth inhibition in assay [9] is -11.4% (inactive); in [10], -5.65% (inactive). In assay [11], the viability increase is -1.9% (inactive). For the same compound, the RAM network inhibition in assay [15] is 3.68% (inactive).

Take `CC(C)NC(=O)c1ccc2c(c1)nnn2C`: the viability in assay [1] was 94%; in assay [3] it was 94% (inactive); in assay [4], 87.6% (inactive); in [5] it was 99.4% (inactive); in assay [6] (setting [16]), 98.8%; in assay [6] (setting [17]) it was 99.4%. Besides, the viability in [12] is 106% (inactive); in assay [13], 105% (inactive). Moreover, the Her2 level in assay [2] was 84% (inactive). In assay [6] (H69AR cells + 2 uM doxorubicin), the differential viability (reversal) was 0.56% (inactive). Further, the values for the inhibition in assay [7], in assay [8] and in assay [14] were -4.05% (inactive), -4.92% (inactive) and 2% (inactive), respectively. For the same compound, the growth inhibition in assay [9] is -7.61% (inactive); in assay [10], -12.3% (inactive). Further, in assay [11], the viability increase is 0.39% (inactive). The RAM network inhibition in assay [15] is 1.32% (inactive).

As for `CC(C)(C)NC(=O)CC(CC(=O)O)c1ccccc1` (configuration not stated), the viability in assay [1] is 112%; in assay [3], 112% (inactive); in [4] it was 110% (inactive); in assay [5] it was 88.5% (inactive); in assay [6] (setting [16]), 97%; in assay [6] (setting [17]), 88.5%. Further, the viability is 106% (inactive) in [12] and 101% (inactive) in assay [13]. In assay [2], the Her2 level was 117% (inactive). Besides, the differential viability (reversal) in assay [6] (H69AR cells + 2 uM doxorubicin) is -8.51% (inactive). Also, the inhibition is -4.27% (inactive) in assay [7], 7.67% (inactive) in assay [8] and 2.61% (inactive) in [14]. For the same compound, the growth inhibition in [9] was -11.7% (inactive); in assay [10] it was 3.69% (inactive). For the same compound, the viability increase in assay [11] was -0.99% (inactive). Further, in assay [15], the RAM network inhibition is -1.67% (inactive).

For the compound `CCS(=O)(=O)c1nc2ccccc2n1Cc1ccccc1Cl`, the viability is 101% in assay [1]; 101% (inactive) in assay [3]; 109% (inactive) in [4]; 74.1% (inactive) in assay [5]; 83.6% in assay [6] (setting [16]); 74.1% in assay [6] (setting [17]). The viability in assay [12] was 71% (inactive); in [13] it was 61.5% (inactive). In addition, the Her2 level in assay [2] is 93% (inactive). In assay [6] (H69AR cells + 2 uM doxorubicin), the differential viability (reversal) was -9.51% (inactive). For the same compound, the inhibition was -0.27% (inactive) in assay [7], 5.33% (inactive) in [8] and -0.515% (inactive) in assay [14]. Moreover, the growth inhibition in [9] was -25.4% (inactive); in [10], -20.7% (inactive). Besides, the viability increase in assay [11] is -4.6% (inactive). Also, the RAM network inhibition in assay [15] was 5.91% (inactive).

On to `O=C(CN1CCN(Cc2ccc(F)cc2Cl)C1=O)NCCCN1CCOCC1`, for which the viability in assay [1] is 99%; in assay [3], 99% (inactive); in [4] it was 95.2% (inactive); in [5] it was 102% (inactive); in assay [6] (setting [16]), 87.8%; in assay [6] (setting [17]), 102%. Besides, the viability in assay [12] was 94.5% (inactive); in [13], 97.3% (inactive). In addition, the Her2 level in [2] is 104% (inactive). Moreover, the differential viability (reversal) in assay [6] (H69AR cells + 2 uM doxorubicin) was 14% (inactive). Also, the inhibition was -3.07% (inactive) in assay [7], -5.08% (inactive) in assay [8] and 0.47% (inactive) in [14]. Moreover, the growth inhibition in assay [9] is -6.96% (inactive); in assay [10], 8.75% (inactive). Moreover, the viability increase in assay [11] is -0.41% (inactive). Also, the RAM network inhibition in assay [15] was 1.91% (inactive).

On to `Cc1nc2ccc(S(=O)(=O)NC(C(=O)Nc3nccs3)C(C)C)cc2s1` (configuration not stated), for which the viability in assay [1] is 87%; in [3] it was 87% (inactive); in assay [4], 91.6% (inactive); in [5] it was 95.7% (inactive); in assay [6] (setting [16]) it was 90.3%; in [6] (setting [17]), 95.7%. Further, the viability is 101% (inactive) in assay [12] and 104% (inactive) in assay [13]. Besides, the Her2 level in [2] was 93% (inactive). Besides, the differential viability (reversal) in [6] (H69AR cells + 2 uM doxorubicin) was 5.42% (inactive). Further, the results for the inhibition in [7], in [8] and in [14] were 0.13% (inactive), -0.17% (inactive) and 1.99% (inactive), respectively. Besides, the growth inhibition in assay [9] was -5.25% (inactive); in [10], 2.78% (inactive). Besides, in assay [11], the viability increase was -1.85% (inactive). For the same compound, the RAM network inhibition in assay [15] is 1.91% (inactive).
